The results in this text go back to PubChem BioAssay AID1981 (Southern Research Specialized Biocontainment Screening …, 2009).

By inhibition is commonly meant the relative decrease from the control value, in per cent.

SMILES strings stand for the structures. Out of some 2,200 compounds screened, about 480 (22%) were called active. The rule behind the calls is not given here. A selection follows. Measured potencies and affinities stand elsewhere.

The experiment can be described thus: S. Typhimurium GFP fluorescence modified counterscreen for PhoP regulon inhibitor project dose response (AID 1981).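 Note: 0% = induced DMSO wells and 100% = uninduced wells.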 Particulars: 4 h; series mostly up to 150 µM; inhibition: at the top concentration. On the technique in general: The purpose of a counterscreen is to sort out artefacts and off-target activity.
With `c1coc(CNc2c3c(nc4ncnn24)CCCC3)c1`, the “inhibition” value is 4.68% (inactive). For `O=S(=O)(Nc1ccc2c(c1)nc1n2CCN(Cc2ccccc2)C1)c1ccc(F)cc1` the value was 35.4% (inactive); for `CCn1c(SCC(=O)Nc2ccc3c(c2)oc2ccccc23)nnc1-c1ccc(N)cc1`, 7.32% (inactive); for `CC1(C)CC(=O)C2=C(C1)N(c1ccc(F)cc1)C(N)=C(C#N)C2c1cccs1` (stereo not drawn), -7.31% (inactive). As to `O=C(Oc1ccc(N(Cc2cccs2)C2=NS(=O)(=O)c3ccccc32)cc1)c1ccc(Cl)cc1`, the “inhibition” value is -4.74% (inactive).

Consider `O=C(NCCNc1ccc([N+](=O)[O-])cc1C(F)(F)F)c1ccccc1F`, for which the “inhibition” value was -2.86% (inactive). For the compound `O=C(Nc1cnc2ccccc2c1)N1CCOCC1`, the “inhibition” value is -0.26% (inactive).

In the case of `CCOC(=O)N1CCN(S(=O)(=O)c2ccc(C(=O)NNc3nc4c(C)cc(C)cc4s3)cc2)CC1`, the “inhibition” value was 23.2% (inactive).

Take `O=C(c1ccco1)c1cn(CC(=O)N2CCCc3ccccc32)c2ccccc12`: the “inhibition” value was 0.78% (inactive). As for `O=c1cc(O)nc(SCc2ccccc2Cl)[nH]1`, the figure is 13.7% (inactive); as for `Cc1cc(C(=O)N2CCN(C/C=C/c3ccccc3)CC2)no1`, 1.76% (inactive); as for `Cc1[nH]c2ccccc2c1C(c1ccncc1)N1CCN(c2ccc(F)cc2)CC1` (stereo not drawn), 10.1% (inactive). For `Cn1cc(-c2nnnn2-c2cccc(C(F)(F)F)c2)c(C(F)(F)F)n1` the value was -4.52% (inactive); for `COC(=O)CSc1nc(SCc2ccccc2Cl)nc2c1CCCC2`, -9.78% (inactive); for `c1ccc(-c2cc(CSc3nc4ccccc4[nH]3)on2)cc1`, 7.53% (inactive). With `N#Cc1nc(Cc2cccc3ccccc23)oc1NCCCN1CCOCC1`, the “inhibition” value is 5.53% (inactive).

`Cc1nc2cc(NC(=O)N3CCN(c4ccccn4)CC3)ccc2o1`: the “inhibition” value is -5.86% (inactive).

Consider `Oc1ccc(C2NCc3ccccc3-n3cccc32)cc1Cl` (stereo not drawn), for which the “inhibition” value was -3.11% (inactive).

Regarding `CC(=O)c1sc(NC(=O)COc2ccc([N+](=O)[O-])cc2)nc1C`, the “inhibition” value was 8.86% (inactive). For `CCn1c(SCc2ccc(F)cc2)nc2ccccc2c1=O` the value was 2.23% (inactive); for `CCCCCc1ccc(OCCC[n+]2ccccc2)c(CCCCC)c1`, 12.3% (inactive); for `O=C(CSC1CCCCC1)Nc1ccccc1Br`, -7.98% (inactive). For `COc1ccc(NC(C)C(=O)Nc2ccc(C(C)(C)C)cc2)cc1Cl` (stereo not drawn) the value was -0.84% (inactive); for `Cc1cccc(-n2c(O)c(C=NCc3cccnc3)c(=O)[nH]c2=O)c1C`, -13.1% (inactive); for `Cc1ccc(C(C[N+](=O)[O-])c2c(C)cc3ccccn23)cc1` (stereo not drawn), 36.1% (inactive). For `O=C(O)CCS(=O)(=O)c1ccc(-c2ccccc2)cc1` the value was -5.08% (inactive); for `CNC(=O)CSc1nnc(-c2cccnc2)n1CCc1ccccc1`, -12.9% (inactive). For the compound `Cc1ccc(-c2nc3ccccc3[nH]2)cc1NC(=S)NC(=O)c1ccccc1Br`, the “inhibition” value is 19.1% (inactive). With `Cc1ccc(OCc2nnc(SCC(=O)Nc3ccc4c(c3)OCO4)n2C)cc1`, the “inhibition” value was 0.07% (inactive). For the compound `CCOc1ccc(/C(O)=C2\C(=O)C(=O)N(CCN(C)C)C2c2cccc(OC)c2OC)cc1Cl` (stereo not drawn), the “inhibition” value was 10.6% (inactive). For `O=C(Cc1cccs1)Nc1cccc(-c2nc3cc4ccccc4cc3[nH]2)c1` the value was 24.7% (inactive); for `COc1ccc(Cl)cc1-c1nc(SCC(N)=O)n[nH]1`, -2.75% (inactive); for `O=C(OCC#CCSc1nnc(-c2cccc3ccccc23)o1)c1ccco1`, -8% (inactive). For `COc1ccc(Nc2nc(-c3c[nH]c4ccccc34)cs2)cc1` the value was 27.9% (inactive); for `CCc1ccccc1NC(=O)c1nnn(CC(=O)Nc2cccc(C)c2C)c1N`, -15.5% (inactive). For `COc1ccccc1N1CCN(C(=O)c2cccc3c(=O)c(C)c(-c4ccccc4)oc23)CC1`, the “inhibition” value is -17.4% (inactive). Consider `COc1ccccc1NC(=S)NC(=O)C(C)(C)C`, for which the “inhibition” value was -8.6% (inactive). For `CCc1ccc2[nH]c(=O)c(CN(Cc3ccccc3)C(=O)Nc3ccccc3OC)cc2c1` the value was -15.6% (inactive); for `COC(=O)c1ccc(C)c(NC(=O)CN(c2cc(OC)ccc2OC)S(C)(=O)=O)c1`, -2.55% (inactive). For `N#CC1(C#N)COC23CCCCC2C1(C#N)C(=N)O3` (stereo not drawn) the value was 1.01% (inactive).

`COc1ccc(OC)c(-c2cc(C(=O)Nc3c(C)nn(Cc4ccccc4)c3C)no2)c1`: the “inhibition” value is 10.4% (inactive). As for `Cc1nc2ccccc2n1CC(=O)NCc1ccccc1`, the figure is -9.25% (inactive); as for `CCN1CCN(C(=O)c2ccc3c(=O)n(Cc4ccccc4OC)c(=S)[nH]c3c2)CC1`, -14.1% (inactive); as for `CC(C)Cc1nc2ccc(N)cc2[nH]1`, -1.44% (inactive). As for `Cc1[nH]c2ccccc2c1C(=O)COC(=O)c1ccc([N+](=O)[O-])s1`, the figure is 30.4% (inactive).

Consider `Cc1ccc(NC(=O)CSc2nnc(C3CCCCC3)n2N)cc1F`, for which the “inhibition” value was -11.3% (inactive).

Take `O=C(c1cccnc1Nc1ccc2c(c1)CCC2)N1CCOCC1`: the “inhibition” value was -48.3% (inactive). As for `O=C(Nc1cccn(Cc2c(Cl)cccc2Cl)c1=O)c1ccccc1Cl`, the figure is -11.1% (inactive); as for `CCCn1c(N)c(C(=O)COC(=O)c2c(C)noc2C)c(=O)n(C)c1=O`, 3.88% (inactive). Turning to `CCOC(=O)C1=CSC2=NS(=O)(=O)CCN12`, the “inhibition” value is -14.2% (inactive). Regarding `O=C(CCN1C(=O)COc2ccccc21)NCCN1CCOCC1`, the “inhibition” value is -33.9% (inactive). With `C#CCn1c(=NC(=O)c2cc(Cl)sc2Cl)sc2cc(S(N)(=O)=O)ccc21`, the “inhibition” value is 7.48% (inactive). For `CCN(CC)S(=O)(=O)c1ccc(C(=O)N2CCN=C2SCc2cccnc2)cc1` the value was 9.39% (inactive); for `Cc1cc(Nc2ccccc2)nc2cc(O)ccc12`, 7.5% (inactive). For `Cc1cc(O)ccc1Nc1nc2ccccc2nc1Nc1ccc(O)cc1C`, the “inhibition” value was 23.1% (inactive).

With `Cc1ccc(Nc2cc(C)c3c(O)cccc3n2)cc1C`, the “inhibition” value was 28.9% (inactive). Consider `Cc1ccc(Nc2cc(C)c3ccc(O)cc3n2)cc1C`, for which the “inhibition” value was -9.87% (inactive). As to `c1ccc(-n2cnc3cc(NCc4ccccn4)ccc32)cc1`, the “inhibition” value is -5.78% (inactive).

Turning to `CCOC(=O)c1[nH]c2ccccc2c1NC(=O)C(C)(C)C`, the “inhibition” value was -11% (inactive). For `Cn1cc(C(CC(=O)O)C(=O)O)c2ccccc21` (stereo not drawn) the value was -12.2% (inactive); for `CCOc1ccc(-n2c(SCc3nc(-c4ccc(C)cc4)no3)nnc2-c2ccncc2)cc1`, -16.5% (inactive); for `c1cncc(-c2nc(N3CCOCC3)c3ccccc3n2)c1`, -16.8% (inactive). As for `O=c1[nH]c2cc3c(cc2cc1CN(CCc1ccccc1)Cc1nnnn1CC1CCCO1)OCO3` (stereo not drawn), the figure is -25.9% (inactive); as for `CCn1c(=O)c(=O)[nH]c2cc(C(=O)NCC3CCCCC3)ccc21`, -9% (inactive). For the compound `CCOC(=O)CNS(=O)(=O)c1c(C)noc1C`, the “inhibition” value is -22.1% (inactive).

`CC1=CC2=NC(=O)/C(=C\c3cc(C)n(-c4ccc(F)cc4)c3C)C(=N)N2O1`: the “inhibition” value is -3.44% (inactive).

Take `Cc1ccc(C(=O)CSC2=C(C#N)C(c3ccco3)CC(=O)N2)c(C)c1` (stereo not drawn): the “inhibition” value is 5.92% (inactive). As for `COCCNC(=S)N(Cc1cccnc1)Cc1ccc(OC)c(OC)c1`, the figure is -2.44% (inactive). As for `COc1ccc(NC(=O)ON=C2c3ccccc3-c3ccccc32)cc1`, the figure is -8.68% (inactive).

For the compound `COC(=O)c1cc(C#N)c(Oc2ccccc2OC)nc1C`, the “inhibition” value is -4.37% (inactive).

As to `O=C(Cn1nc(C(F)(F)F)c2c1CCCCC2)N1CCOCC1`, the “inhibition” value is -3.81% (inactive).

For `Cc1ccc2occ(/C=N/O)c(=O)c2c1`, the “inhibition” value was 19.3% (inactive). As for `C#CCOc1ccc(/C=C2\SC(=S)N(Cc3cccnc3)C2=O)cc1`, the figure is -3.35% (inactive); as for `c1ccc2oc(SCc3cn4ccccc4n3)nc2c1`, -8.39% (inactive); as for `Cc1cc(NC(=O)c2ccco2)ccc1-n1cnnn1`, -22.4% (inactive). With `CCOc1ccccc1Nc1nc2ccccc2n2cnnc12`, the “inhibition” value is 1.65% (inactive). `CCn1c(=O)c2c(O)cc(=O)oc2c2ccccc21`: the “inhibition” value was 5.61% (inactive). For `Cc1nc([N+](=O)[O-])c(Br)n1CC(=O)c1ccccc1` the value was 23.7% (inactive); for `C=CCNc1ncnc2ccc(Br)cc12`, -12.8% (inactive); for `O=c1c2c(-c3ccccc3)csc2nc2c3ccccc3c(NCCN3CCOCC3)nn12`, 8.44% (inactive). As for `COc1ccc(NC(=O)CSc2nnc(-c3cccs3)n2Cc2ccco2)cc1OC`, the figure is -16.9% (inactive); as for `CCSc1nc(C2CC2)cc(-c2cccs2)c1C#N`, -1.65% (inactive); as for `c1ccc2cc(CSCc3nc4ccccc4[nH]3)ccc2c1`, 13.8% (inactive). Take `Cc1ccc(NC(=O)COC(=O)C2(c3ccc(Cl)cc3)CCCC2)cc1`: the “inhibition” value is -16.8% (inactive). In the case of `O=C(CSc1nnc(-c2cccnc2)o1)OC1CCCCC1`, the “inhibition” value is -25.1% (inactive). For `COc1cccc(NS(=O)(=O)c2c(C)cc(C)cc2C)c1` the value was 7.36% (inactive); for `c1ccc2c(C3=NNC(=NC4CC4)SC3)c[nH]c2c1`, -24.9% (inactive). As for `COc1ccc(NC(=O)CSc2nc(C)cs2)cc1OC`, the figure is -5.4% (inactive). Consider `c1ccn2c(CNc3ncnc4sccc34)nnc2c1`, for which the “inhibition” value is -17.6% (inactive).

Regarding `CCCCOC(=O)CCNc1n[nH]c(=O)[nH]c1=O`, the “inhibition” value is 0.14% (inactive). Consider `O=C(Nc1ccc(NC(=O)C23CC4CC(CC(C4)C2)C3)cn1)c1ccco1`, for which the “inhibition” value was -13.3% (inactive). With `COC(=O)CCC(=O)Nc1ccc(OC)cc1`, the “inhibition” value was 0.92% (inactive). In the case of `CC(=O)N/N=C/c1ccc(OCCOc2ccc(Br)cc2)cc1`, the “inhibition” value was -23.2% (inactive). For the compound `O=C1CCCc2c1cc(C(=O)NCc1ccco1)c(=O)n2-c1ccc(Cl)cc1`, the “inhibition” value is -3.88% (inactive). For `COc1ccc(OC)c(C2=Nn3c(nnc3-c3cc(OC)c(OC)c(OC)c3)SC2)c1`, the “inhibition” value was -4.61% (inactive). For `N[C@H](CSCc1ccccc1)C(=O)Nc1ccc([N+](=O)[O-])cc1` the value was 5.75% (inactive). As to `O=C(Cc1ccc(Cl)cc1)NNS(=O)(=O)c1ccc([N+](=O)[O-])cc1`, the “inhibition” value is -10.4% (inactive). As for `Cc1ccc(CSCc2nc3ccccc3[nH]2)cc1`, the figure is 8.08% (inactive); as for `CN1CCCC(OC(=O)CCCC(=O)OC2CCCN(C)C2)C1` (stereo not drawn), 2.83% (inactive); as for `O=C(c1ccc(Oc2ccccc2)cc1)c1nc2c(n1O)CCCC2`, 23.6% (inactive). With `CC1CC(C)CN(CCCSc2ccccc2)C1` (stereo not drawn), the “inhibition” value is -12% (inactive). In the case of `CC(Nc1ccc(Br)cn1)c1cc(Cl)ccc1O` (stereo not drawn), the “inhibition” value was 15.7% (inactive). Turning to `O=C(CN1CCN(c2ccccn2)CC1)Nc1ccc(Oc2ccccc2)cc1`, the “inhibition” value was 0.24% (inactive). For `Cc1nn2c(=O)cc(CSc3nc4ccccc4[nH]3)nc2s1` the value was 5.25% (inactive); for `CC(=Nc1c(C)n(C)n(-c2ccccc2)c1=O)c1c(O)n(Cc2ccccc2)c(=O)[nH]c1=O`, -0.46% (inactive); for `Cc1cc2nn(-c3ccccc3)nc2cc1NC(=O)c1cccs1`, -22.9% (inactive).

Regarding `NNC(=O)CNC(c1ccccc1)c1cc(Br)ccc1NC(=O)c1ccc(Br)cc1` (stereo not drawn), the “inhibition” value was 19% (inactive). As for `O=C(/C=C/c1ccco1)N/C(=C\c1ccccc1)C(=O)NCCc1nc2ccccc2[nH]1`, the “inhibition” value was -0.03% (inactive). As for `O=C(O)CCc1nn2c3ccccc3n(CCN3CCCCC3)c2nc1=O`, the figure is 4% (inactive). As for `O=C(NCc1cccs1)[C@@H]1CSC2c3ccccc3C(=O)N21` (stereo partly drawn), the figure is 2.31% (inactive); as for `CC(C(=O)NC1CCCc2ccccc21)N1CCN(Cc2ccc3c(c2)OCO3)CC1` (stereo not drawn), -1.02% (inactive).

Turning to `Cc1ccc(NC2CC(=O)N(Cc3ccccc3)C2=O)cc1` (stereo not drawn), the “inhibition” value is -19.2% (inactive). For `NC(=O)C1(NC(=O)[C@@H]2CC3(CC(c4cccc(NC(=O)[C@@H]5CCC(=O)N5)c4)=NO3)CN2C(=O)Cc2ccc(Cl)cc2)CC1` (stereo partly drawn) the value was -10.6% (inactive).
